Source: PubChem BioAssay (EPA / NIEHS)
Several values for one entry are separate records, joined by “and”; a condition that tells them apart may be missing. Identical values can stand only once. More than one record can exist for a structure, and the calls need not agree. Activity calls are given as the source filed them. How the source made its calls: active means hit-call score of the fitted dose curve at least 0.9, where 1 is the maximum; inactive means score below 0.9.

What was measured:
[1] = BSK_hDFCGF_SRB: Viability Assessment in the BioMAP Diversity Plus: hDFCGF Assay (AID 2283061); conditions: primary human foreskin fibroblasts;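 further: cells exposed to compound for 24 h before the read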
In short: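 Readout is SRB absorbance at 560 nm, reflecting total protein in parallel cultures of human foreskin fibroblasts harvested 24 h after chemical dosing. Activity was fitted bidirectionally relative to DMSO.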

[2] = read-out: TIMP metallopeptidase inhibitor 1 (TIMP1), TIMP1 (gene 7076); assay: BSK_hDFCGF_TIMP1: BioMAP Diversity Plus: hDFCGF Assay for TIMP metallopeptidase inhibitor 1 (TIMP1) Biomarker Activity (AID 2283062); conditions: primary human foreskin fibroblasts; actives raise or lower the signal
In short: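 Human skin fibroblasts (primary), hDFCGF system; compound exposure 24 h; TIMP-1 by ELISA; bidirectional fit vs DMSO negative control; overt cytotoxicity by SRB in parallel wells.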

[3] = read-out: Monokine induced gamma interferon (MIG), CXCL9 (gene 4283); assay: BSK_hDFCGF_MIG: BioMAP Diversity Plus: hDFCGF Assay for Monokine induced gamma interferon (MIG) Biomarker Activity (AID 2283063); conditions: primary human foreskin fibroblasts; actives raise or lower the signal
In short: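 Chemicals were added to primary human foreskin fibroblast cultures, which were sampled 24 h later. MIG levels were then quantified by ELISA and responses fitted in both directions relative to DMSO.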

[4] = read-out: Matrix Metallopeptidase 1 (MMP1), MMP1 (gene 4312); assay: BSK_hDFCGF_MMP1: BioMAP Diversity Plus: hDFCGF Assay for Matrix Metallopeptidase 1 (MMP1) Biomarker Activity (AID 2283064); conditions: primary human foreskin fibroblasts; actives raise or lower the signal
In short: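 Primary human foreskin fibroblasts in the hDFCGF system were dosed with test chemical, and MMP1 was measured by ELISA 24 h later. Values come from bidirectional curve fitting against the DMSO baseline.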

[5] = read-out: Vascular cell adhesion molecule 1 (VCAM1), VCAM1 (gene 7412); assay: BSK_hDFCGF_VCAM1: BioMAP Diversity Plus: hDFCGF Assay for Vascular cell adhesion molecule 1 (VCAM1) Biomarker Activity (AID 2283065); conditions: primary human foreskin fibroblasts; actives raise or lower the signal;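 on AC50: VCAM-1 protein level quantified by ELISA after 24 h chemical exposure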
In short: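 Human foreskin fibroblast primary cells, chemical exposure 24 h; VCAM-1 by ELISA; bidirectional fit, DMSO = negative control/baseline.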

[6] = read-out: Plasminogen activator inhibitor-1 (PAI1), SERPINE1 (gene 5054); assay: BSK_hDFCGF_PAI1: BioMAP Diversity Plus: hDFCGF Assay for Plasminogen activator inhibitor-1 (PAI1) Biomarker Activity (AID 2283066); conditions: primary human foreskin fibroblasts; actives raise or lower the signal
In short: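 Human foreskin fibroblasts in the hDFCGF system were dosed with compound for 24 h; PAI-1 was quantified by ELISA. Bidirectional curve fitting used DMSO as negative control and baseline.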

[7] = read-out: Intercellular Adhesion Molecule 1 (ICAM1), ICAM1 (gene 3383); assay: BSK_KF3CT_ICAM1: BioMAP Diversity Plus: KF3CT Assay for Intercellular Adhesion Molecule 1 (ICAM1) Biomarker Activity (AID 2283067); conditions: primary human keratinocytes with fibroblasts; actives raise or lower the signal
In short: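 ICAM-1 levels are measured by ELISA 24 h after dosing a primary human co-culture of keratinocytes and foreskin fibroblasts. Activity in either direction is fitted relative to DMSO vehicle.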

[8] = read-out: Interferon-gamma inducible Protein 10 (IP10), CXCL10 (gene 3627); assay: BSK_KF3CT_IP10: BioMAP Diversity Plus: KF3CT Assay for Interferon-gamma inducible Protein 10 (IP10) Biomarker Activity (AID 2283068); conditions: primary human keratinocytes with fibroblasts; actives raise or lower the signal
In short: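 In a primary skin co-culture of keratinocytes and fibroblasts, IP-10 is quantified by ELISA at 24 h after dosing. SRB staining of parallel wells monitors overt toxicity. Curves are fitted both directions against DMSO.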

[9] = BSK_KF3CT_SRB: Viability Assessment in the BioMAP Diversity Plus: KF3CT Assay (AID 2283069); conditions: primary human keratinocytes with fibroblasts;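 further: total protein by sulforhodamine B staining as a cytotoxicity measure; read 24 h after compound addition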
In short: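 Human primary keratinocyte plus foreskin fibroblast co-culture exposed to chemicals for 24 h. Total protein measured by 0.1% sulforhodamine B staining after 10% TCA fixation, read at 560 nm; bidirectional fitting versus DMSO baseline.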

[10] = read-out: Interleukin-1 alpha (IL1a), IL1A (gene 3552); assay: BSK_KF3CT_IL1a: BioMAP Diversity Plus: KF3CT Assay for Interleukin-1 alpha (IL1a) Biomarker Activity (AID 2283070); conditions: primary human keratinocytes with fibroblasts; actives raise or lower the signal
In short: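 Human keratinocyte plus foreskin fibroblast primary co-culture, sampled 24 h after chemical dosing. IL-1a measured by ELISA; responses fitted bidirectionally against DMSO baseline (negative control), so gain or loss of signal both count.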

[11] = read-out: TIMP metallopeptidase inhibitor 2 (TIMP2), TIMP2 (gene 7077); assay: BSK_KF3CT_TIMP2: BioMAP Diversity Plus: KF3CT Assay for TIMP metallopeptidase inhibitor 2 (TIMP2) Biomarker Activity (AID 2283071); conditions: primary human keratinocytes with fibroblasts; actives raise or lower the signal
In short: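 Human primary keratinocyte/foreskin fibroblast co-culture dosed with chemical and sampled at 24 h. TIMP-2 levels quantified by ELISA; bidirectional fitting against DMSO negative control as baseline.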

[12] = read-out: Transforming growth factor beta 1 (TGFb1), TGFB1 (gene 7040); assay: BSK_KF3CT_TGFb1: BioMAP Diversity Plus: KF3CT Assay for Transforming growth factor beta 1 (TGFb1) Biomarker Activity (AID 2283072); conditions: primary human keratinocytes with fibroblasts; actives raise or lower the signal
In short: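 Human keratinocyte plus foreskin fibroblast primary co-culture, dosed with chemical for 24 h. TGF-b1 quantified by ELISA. Activity fitted bidirectionally against DMSO negative control as baseline.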

[13] = read-out: C-C motif chemokine 2 (Homo sapiens) (UniProt P13500); assay: BSK_KF3CT_MCP1: BioMAP Diversity Plus: KF3CT Assay for Monocyte Chemoattractant Protein 1 (MCP1/CCL2) Biomarker Activity (AID 2283073); conditions: primary human keratinocytes with fibroblasts; actives raise or lower the signal
In short: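 ELISA readout of MCP-1 after 24 h chemical dosing of a human skin primary co-culture of keratinocytes and foreskin fibroblasts. Activity was fitted in both directions against DMSO.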

[14] = read-out: Matrix Metallopeptidase 9 (MMP9), MMP9 (gene 4318); assay: BSK_KF3CT_MMP9: BioMAP Diversity Plus: KF3CT Assay for Matrix Metallopeptidase 9 (MMP9) Biomarker Activity (AID 2283074); conditions: primary human keratinocytes with fibroblasts; actives raise or lower the signal;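 on AC50: MMP9 protein level quantified by ELISA in the co-culture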
In short: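 Keratinocyte plus foreskin fibroblast human primary skin co-culture was dosed with chemical and MMP-9 was quantified by ELISA 24 h later. Bidirectional curve fitting used DMSO as negative control and activity baseline.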

[15] = read-out: urokinase plasminogen activator (uPA), PLAU (gene 5328); assay: BSK_KF3CT_uPA: BioMAP Diversity Plus: KF3CT Assay for urokinase plasminogen activator (uPA) Biomarker Activity (AID 2283075); conditions: primary human keratinocytes with fibroblasts; actives raise or lower the signal
In short: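 Human keratinocyte plus foreskin fibroblast primary co-culture exposed to chemical for 24 h. uPA levels were quantified by ELISA, and activity was fitted bidirectionally against a DMSO negative-control baseline.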

CD40, CD40 (gene 958) = assay: BSK_LPS_CD40: BioMAP Diversity Plus: LPS Assay for CD40 Biomarker Activity (AID 2283076); conditions: primary human HUVEC with PBMC; actives raise or lower the signal
In short: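 Cells were dosed, incubated 24 h, then assayed for CD40 by ELISA. Gain or loss of signal was analysed relative to DMSO controls. The culture paired human umbilical vein endothelium with peripheral blood mononuclear cells.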

[16] = read-out: E-selectin (Homo sapiens) (UniProt P16581); assay: BSK_LPS_Eselectin: BioMAP Diversity Plus: LPS Assay for Eselectin Biomarker Activity (AID 2283077); conditions: primary human HUVEC with PBMC; actives raise or lower the signal
In short: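 Primary human vascular co-culture (endothelium plus PBMC) was dosed with chemical, then E-selectin quantified by ELISA at 24 h. Endpoint values derive from bidirectional curve fitting relative to DMSO.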

[17] = read-out: Interleukin-8 (IL8), CXCL8 (gene 3576); assay: BSK_LPS_IL8: BioMAP Diversity Plus: LPS Assay for Interleukin-8 (IL8) Biomarker Activity (AID 2283078); conditions: primary human HUVEC with PBMC; actives raise or lower the signal
In short: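 Readout is IL-8 by ELISA, taken 24 h after compounds were added to LPS-stimulated endothelial/PBMC co-cultures. Both increases and decreases relative to DMSO control were scored through bidirectional fitting.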

[18] = BSK_LPS_SRB: Viability Assessment in the BioMAP Diversity Plus: LPS Assay (AID 2283079); conditions: primary human HUVEC with PBMC;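 further: total protein by sulforhodamine B absorbance as a cytotoxicity measure; measured one day after compound addition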
In short: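 Readout is SRB absorbance at 560 nm (0.1% stain, TCA-fixed parallel cultures) as a total-protein cytotoxicity measure. Cells: primary human umbilical vein endothelium plus peripheral blood mononuclear cells, 24 h after chemical exposure; DMSO served as baseline.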

[19] = read-out: Interleukin-1 alpha (IL1a), IL1A (gene 3552); assay: BSK_LPS_IL1a: BioMAP Diversity Plus: LPS Assay for Interleukin-1 alpha (IL1a) Biomarker Activity (AID 2283080); conditions: primary human HUVEC with PBMC; actives raise or lower the signal
In short: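 ELISA read-out of IL-1 alpha from a human primary vascular co-culture (endothelium plus PBMC) under LPS, sampled 24 hours post-dosing. Activity was fitted in both directions relative to DMSO controls.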

Measured: AC50

E-selectin (Homo sapiens), sequence (P16581 whole entry, looked up): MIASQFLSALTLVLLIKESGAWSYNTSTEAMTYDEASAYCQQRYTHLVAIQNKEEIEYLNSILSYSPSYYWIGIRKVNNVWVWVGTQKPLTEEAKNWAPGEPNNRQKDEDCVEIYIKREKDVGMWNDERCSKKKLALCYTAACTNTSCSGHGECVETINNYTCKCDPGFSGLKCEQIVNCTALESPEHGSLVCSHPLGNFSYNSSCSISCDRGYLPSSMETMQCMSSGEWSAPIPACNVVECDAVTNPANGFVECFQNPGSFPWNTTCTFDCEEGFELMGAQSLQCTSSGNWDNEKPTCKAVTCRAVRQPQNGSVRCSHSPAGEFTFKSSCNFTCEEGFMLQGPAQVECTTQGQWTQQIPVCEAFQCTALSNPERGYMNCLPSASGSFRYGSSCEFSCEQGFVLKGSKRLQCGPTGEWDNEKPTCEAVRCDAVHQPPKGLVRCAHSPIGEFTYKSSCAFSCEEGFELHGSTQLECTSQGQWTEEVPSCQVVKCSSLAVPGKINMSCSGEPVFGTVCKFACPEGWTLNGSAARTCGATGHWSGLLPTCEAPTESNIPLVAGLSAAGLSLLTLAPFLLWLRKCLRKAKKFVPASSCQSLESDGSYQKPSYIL

OCCC(F)(F)C(F)(F)C(F)(F)C(F)(F)C(F)(F)C(F)(F)C(F)(F)C(F)(F)F
inactive: [1] | [2] | [3] | [4] | [5] | [6] | [7] | [8] | [9] | [10] | [11] | [12] | [13] | [14] | [15] | CD40, CD40 (gene 958) | [16] | [17] | [18] | [19]
active: [1] 13.8 µM and 15.5 µM | [2] 16.3 µM and 14.6 µM | [3] 18 µM and 17.8 µM | [4] 17.9 µM and 17 µM | [5] 16.1 µM and 12.8 µM | [6] 12.8 µM | [7] 23.2 µM and 20 µM | [8] 15.7 µM | [9] 18.1 µM and 14.5 µM | [10] 17.3 µM and 9.96 µM | [11] 19.9 µM and 14.6 µM | [13] 20.1 µM and 18 µM | [14] 13.6 µM and 12.2 µM | [15] 17.1 µM and 19.1 µM | CD40, CD40 (gene 958) 30.6 µM and 29.1 µM | [16] 40 µM and 30 µM | [17] 30 µM | [18] 15.8 µM and 17.4 µM | [19] 18.7 µM and 23.8 µM

CC#C[C@]1(O)CC[C@H]2[C@@H]3CCC4=CC(=O)CCC4=C3[C@@H](c3ccc(N(C)C)cc3)C[C@@]21C
active: [1] 20 µM | [4] 26.1 µM | [6] 11.2 µM | [7] 20 µM | [13] 34.2 µM | [14] 24.1 µM | CD40, CD40 (gene 958) 33.8 µM | [16] 30.5 µM | [17] 32.6 µM | [18] 27.9 µM | [19] 31.3 µM
inactive: [2] | [3] | [5] | [8] | [9] | [10] | [11] | [12] | [15]

Nc1cccc2c(N)cccc12
active: [3] 16.3 µM | [5] 6.83 µM
inactive: all other assays above

CCC(=C(c1ccc(O)cc1)c1ccc(OCCN(C)C)cc1)c1ccccc1
active: [1] 10.7 µM | [2] 12.1 µM | [3] 13.7 µM | [4] 10.7 µM | [5] 10.7 µM | [6] 7.53 µM | [7] 12.3 µM | [8] 10.4 µM | [9] 8.81 µM | [10] 9.91 µM | [11] 10.5 µM | [12] 9.8 µM | [13] 10.2 µM | [14] 8.87 µM | [15] 11.8 µM | CD40, CD40 (gene 958) 7.71 µM | [16] 19.8 µM | [17] 13.3 µM | [18] 9.13 µM | [19] 8.66 µM
